Potency, z-score and Z-AUC data for 5 molecules are collected here from PubChem BioAssay (NCATS).

Records with an inconclusive call do not appear. Activity calls are given as the source filed them. Unless noted, calls follow the shape of the dose curve; as a rule, active = well fitted cell-killing curve with a large enough effect; inconclusive = small, poorly fitted or top-dose-only effect, or effect the other way; inactive = no such curve, though single readings can be large or run the other way.

Experiment [1] is described as follows: Quantitative High-Throughput drug screen in 47 multiple myeloma cell lines against the NCATS MIPE library collection: PCM6_Riken cell viability assay (AID 1919870). Also: nearly all actives have a fitted effect of over 30% in size. Also: potency is read from the fitted curve at half-maximal effect. The conditions noted are these: CellTiter-Glo ATP, 48 h; series mostly up to 45.8 µM. The gist of the method: (§1)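 Readout: median RLU from CellTiter-Glo after 5 min at room temperature. Preceding step was 48 h drug treatment of 500 cells/well at 37 °C, 5% CO2, with DMSO-only and media-only control wells.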
Background: ATP-based viability assays read luminescence as a measure of living cells.

Experiment [2] in a line: Quantitative High-Throughput drug screen in 47 multiple myeloma cell lines against the NCATS MIPE library collection: RPMI8226_ATCC cell viability assay (AID 1919871). Also: nearly all actives have a fitted effect of over 30% in size. Also: potency is read from the fitted curve at half-maximal effect. The conditions noted are these: RPMI8226 myeloma viability, CellTiter-Glo ATP luminescence, 48 h; series mostly up to 45.8 µM. Summed up: as §1
Experiment [3] is described as follows: Quantitative High-Throughput drug screen in 47 multiple myeloma cell lines against the NCATS MIPE library collection: KMS11_JCRBsus cell viability assay (AID 1919873). Also: nearly all actives have a fitted effect of over 50% in size. Also: potency is read from the fitted curve at half-maximal effect. Conditions: KMS11 myeloma viability, CellTiter-Glo ATP luminescence, 48 h; series mostly up to 45.8 µM. Summed up: as §1
Experiment [4] can be described thus: Quantitative High-Throughput drug screen in 47 multiple myeloma cell lines against the NCATS MIPE library collection: KMS28BM_JCRB cell viability assay (AID 1919874). Also: nearly all actives have a fitted effect of over 35% in size. Also: potency is read from the fitted curve at half-maximal effect. Conditions: CellTiter-Glo ATP, 48 h; series mostly up to 45.8 µM. Summed up: as §1
The nature of experiment [5]: qHTS for identification of novel therapeutic agents for treatment of microphthalmiaassociated transcription factor (MiT) renal cell carcinoma (RCC) (AID 1963991; calls by dose curve; also: potency is read from the fitted curve at half-maximal effect). The conditions noted are these: CellTiter-Glo, 48 h; for z-score: stronger effect = lower value. Summed up:
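Curves over 11 concentrations were fitted to CellTiter-Glo luminescence, scaled between empty wells (0%) and DMSO (100%) viability. Cells were UOK109, UOK124 and UOK145 TFE3-fusion RCC lines at 500/well, exposed 48 hours at 37 C.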
(In general: Quantitative high-throughput screening tests each substance at several concentrations.)

Experiment [6] is described as follows: qHTS drug screen for cell cycle checkpoint inhibitors in PARPi-resistant BRCA-mutant ovarian cancer cell lines. (AID 1963452; calls by dose curve). Conditions: PEO1/OlaR viability, CellTiter-Glo luminescence, 96 h, stronger effect = lower value. The gist of the method:
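PEO1, PEO4 and PEO1/OlaR ovarian cancer cells, 600 per well, exposed 96 h at 37C to a dilution series. Viability read by CellTiter-Glo luminescence, normalized to DMSO and empty wells; activity summarized as Z-AUC.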

The nature of experiment [7]: Quantitative High-Throughput drug screen in 47 multiple myeloma cell lines against the NCATS MIPE library collection: OPM2_DSMZ cell viability assay (AID 1919872). Also: nearly all actives have a fitted effect of over 30% in size. Also: potency is read from the fitted curve at half-maximal effect. Conditions: OPM2 myeloma viability, CellTiter-Glo ATP luminescence, 48 h; series mostly up to 45.8 µM. Summed up: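 Approved and investigational drugs from MIPE 4.0 were added by pin tool to 500 cells per well. After 48 hours at 37C, ATP-based CellTiter-Glo luminescence indicated remaining viability.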

The mark [8] stands for this setting: TFE3-RCC UOK109 viability, measured here: UOK109 Z-AUC.
[9] abbreviates: TFE3-RCC viability, measured here: UOK124 Z-AUC.
[10] abbreviates: TFE3-RCC viability, measured here: UOK145 Z-AUC.
Setting [11] is: measured here: PEO1 parental Z-AUC.

With `O=C(C=Cc1c(C(=O)O)[nH]c2cc(Cl)cc(Cl)c12)Nc1ccccc1`, the Potency result in experiment [1], in experiment [2], in experiment [3] and in experiment [4] was “inactive” throughout. Besides, the z-score came to 0.0645 in experiment [5] (setting [8]), 0.537 in experiment [5] (setting [9]) and 0.334 in experiment [5] (setting [10]).

`Cc1c(Cn2c(C)nc3c(C(=O)O)cc(N4CCOCC4)cc32)cccc1C(F)(F)F`: the Potency entry in experiment [2], in experiment [3] and in experiment [4] was “inactive” throughout. The Z-AUC was 0.672 (inactive) in experiment [6], 0.875 in experiment [6] (setting [11]) and 0.3 in experiment [6] (measured here: PEO4 Z-AUC).

For `CCn1nnc2c(N3CCOCC3)nc(-c3ccc(NC(=O)Nc4ccc(C(=O)N5CCN(C)CC5)cc4)cc3)nc21`, the Potency in experiment [1] was 33.2 nM (active); in experiment [2] it was 52.6 nM (active); in experiment [7], 93.5 nM (active); in experiment [3], 23.5 nM (active); in experiment [4], 4.2 nM (active); in experiment [5] (TFE3-RCC UOK109 viability, active = Z-AUC below -0.8 in all three lines) it was 526 nM (active). The results for the Z-AUC in experiment [6], in experiment [6] (setting [11]) and in experiment [6] (measured here: PEO4 Z-AUC) were -0.869 (inactive), -1.58 and -1.65, respectively. The z-score in experiment [5] (setting [8]) is -1.28; in experiment [5] (setting [9]), -1.68; in experiment [5] (setting [10]), -1.94.

Take `Cn1c2cc(S(C)=O)sc2c2cnn(Cc3cccc(N)c3)c(=O)c21` (stereo not given): the Potency result in experiment [1], in experiment [2], in experiment [7], in experiment [3] and in experiment [4] was “inactive” throughout. Also, the Z-AUC is 1.34 (inactive) in experiment [6], 0.817 in experiment [6] (setting [11]) and 0.912 in experiment [6] (measured here: PEO4 Z-AUC).

With `Cc1cn(-c2cc(NC(=O)c3ccc(C)c(Nc4nccc(-c5cccnc5)n4)c3)cc(C(F)(F)F)c2)cn1`, the Potency entry in experiment [1] and in experiment [4] was “inactive” in each case. Moreover, the Potency in experiment [7] is 14800 nM (active); in experiment [3], 5260 nM (active). For the same molecule, the Z-AUC in experiment [6] is 0.642 (inactive); in experiment [6] (setting [11]), 0.692; in experiment [6] (measured here: PEO4 Z-AUC), 0.0156.
